Screening data: PubChem BioAssay, National Center for Advancing Translational Sciences (NCATS)
Sampled rows, rich in hits. Any-hit rate of the full collection: about 7.4%.
HEK293 viab – GF-AFC viability counterscreen for inhibitors of alpha-synuclein gene (SNCA) expression; HEK-293-SNCA-luc viability, GF-AFC fluorescence, 24 h; Potency, µM (doses to about 57.1 µM), for the others: top-dose activity change, negative = cytotoxicity, actives largely listed as cytotoxic; actives 0.12% (n = 150,000); AID 1671193, 2021;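 note: 0% = DMSO-treated cells and -100% = medium-only wells without cells; nearly all actives have a fitted effect of over 30% in size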
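HEK-293-SNCA-luc cells (1500/well) plated 24 h, then exposed 24 h to a dilution series; GF-AFC added 30 min at 37C, fluorescence 405/540 nm; normalised to medium-only and DMSO wells, Hill fit.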
Luciferase inh – Firefly luciferase inhibition profiling of diverse chemical library using quantitative high-throughput screening; AID 1347043, 2019; Potency, µM (highest dose often 115 µM), hits mostly inhibitors; purified P. pyralis luciferase, luminescence, biochemical; actives 2.5% (n = 76,000); note: nearly all actives have a fitted effect of over 65% in size
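Inhibitors were tested against purified firefly luciferase in a biochemical, low-substrate format (both substrates at 10uM) and luminescence measured with a CCD imager.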
HEK293 tox – Cytotoxic Profiling in HEK 293 Cell Line of Diverse Libraries Using Quantitative High-Throughput Screening. HEK 293 viability, ATP luminescence (CellTiter-Glo), 48-72 h. Potency, µM (series often up to 115 µM), for inactives: at the top dose activity change, negative = cytotoxicity, most hits filed as inhibitors. actives 6.6% (n = 94,000). AID 1345083, 2018; note: nearly all actives have a fitted effect of over 60% in size
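Read-out: CellTiter-Glo ATP luminescence. Cells: HEK 293, 250 cells/well. Exposure: 48 or 72 hr, 37 degree Celsius.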
NPR1 antag – Natriuretic polypeptide receptor (hNpr1) antagonism - Primary qHTS; actives 1.6% (n = 76,000); HEK293 hNpr1 GloSensor cGMP, ANP-stimulated luminescence; AID 1347048, 2019; Potency, µM (series often up to 46.3 µM), for the others: at the top dose activity change, negative = inhibition, most hits filed as inhibitors; calls by dose curve; note: nearly all actives have a fitted effect of over 60% in size
Target sequence (P16066 whole entry, looked up): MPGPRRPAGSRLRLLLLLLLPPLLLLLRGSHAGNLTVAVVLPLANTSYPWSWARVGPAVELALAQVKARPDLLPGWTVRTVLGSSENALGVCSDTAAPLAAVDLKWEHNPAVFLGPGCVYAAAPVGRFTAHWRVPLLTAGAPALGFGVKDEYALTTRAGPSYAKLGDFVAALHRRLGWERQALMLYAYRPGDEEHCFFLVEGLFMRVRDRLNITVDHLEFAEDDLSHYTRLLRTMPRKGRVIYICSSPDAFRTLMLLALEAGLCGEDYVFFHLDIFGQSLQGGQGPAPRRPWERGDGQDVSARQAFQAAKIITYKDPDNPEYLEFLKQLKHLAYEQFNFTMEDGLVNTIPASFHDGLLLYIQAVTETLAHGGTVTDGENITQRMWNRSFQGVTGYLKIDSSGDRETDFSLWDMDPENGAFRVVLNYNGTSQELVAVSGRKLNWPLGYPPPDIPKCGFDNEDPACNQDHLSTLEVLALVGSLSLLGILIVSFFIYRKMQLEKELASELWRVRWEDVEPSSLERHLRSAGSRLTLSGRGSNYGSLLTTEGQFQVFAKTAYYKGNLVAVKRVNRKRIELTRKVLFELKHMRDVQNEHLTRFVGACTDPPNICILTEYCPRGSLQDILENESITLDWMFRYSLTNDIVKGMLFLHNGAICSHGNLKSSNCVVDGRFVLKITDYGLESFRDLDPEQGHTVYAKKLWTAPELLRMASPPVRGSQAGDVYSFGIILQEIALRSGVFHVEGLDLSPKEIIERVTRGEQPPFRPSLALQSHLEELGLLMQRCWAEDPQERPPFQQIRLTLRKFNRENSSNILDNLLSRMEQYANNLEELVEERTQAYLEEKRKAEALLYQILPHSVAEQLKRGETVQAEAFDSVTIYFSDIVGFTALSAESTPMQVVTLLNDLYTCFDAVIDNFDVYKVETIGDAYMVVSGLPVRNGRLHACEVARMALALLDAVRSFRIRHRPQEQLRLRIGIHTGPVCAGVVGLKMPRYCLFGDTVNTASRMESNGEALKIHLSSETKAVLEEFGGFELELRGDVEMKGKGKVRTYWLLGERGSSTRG
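HEK293 cells stably expressing human Npr1 and cGMP GloSensor pGS-40F, loaded 2 h with 2% GloSensor reagent, given compound 30 min at room temperature. Luminescence read before and 20 min after 0.1 nM hNppA.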
NIH3T3 tox – Cytotoxic Profiling in NIH 3T3 Cell Line of Diverse Libraries Using Quantitative High-Throughput Screening; NIH 3T3 viability, CellTiter-Glo ATP luminescence, 48-72 h; Potency, µM (highest dose often 96.7 µM), for inactives: at the highest dose activity change, negative = cytotoxicity, actives largely listed as inhibitors; actives 4.3% (n = 94,000); note: nearly all actives have a fitted effect of over 55% in size
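First NIH 3T3 cells are plated at 400 cells/well; next compound is pinned in; then plates incubate 48 or 72 hr at 37 °C; finally CellTiter-Glo is added and luminescence read after 10 min.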
SNCA expr inh – Primary qHTS assay for inhibitors of alpha-synuclein gene (SNCA) expression. HEK-293 SNCA-luciferase knock-in, luminescence, 24 h. Potency, µM (series often up to 57.2 µM), inactives show top-dose activity change, negative = inhibition, usual class: inhibitors. actives 0.17% (n = 140,000);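 note: plate controls were DMSO cells for no effect and cell-free wells for full effect; nearly all actives have a fitted effect of over 45% in size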
An asterisk follows results filed as active; i = inactive; u = inconclusive; x = no result given; [ ] = dose if it differs, or a comment. Unless noted, calls come from the whole dose curve; as a rule, active = well fitted curve in the direction sought with a large enough effect; inconclusive = small, poorly fitted or top-dose-only effect, or another doubt; inactive = no such curve, though single readings can be large; an effect the other way counts as inactive or inconclusive. Unless noted, % is set by controls: 0 for no effect and ±100 for the full control effect; potency is the fitted concentration of half-maximal effect.

SMILES | HEK293 viab | Luciferase inh | HEK293 tox | NPR1 antag | NIH3T3 tox | SNCA expr inh
CN(C)c1ccc(-c2noc(-c3nc(-c4ccccc4F)no3)n2)cc1 | -2.1% | i | 10.4% | 3.6% | i | 10.7%
Cc1csc(NC(=O)c2nc3c(o2)CCN(Cc2ccc4[nH]ccc4c2)CC3)n1 | -28.4%[87.6 µM] | 35.5µM* | 100µM* | -17.3%[70.6 µM] | u | 85.8%[87.6 µM]
Cc1noc(C)c1-c1cc2c(cc(C)n2CCN(C)C)c(-c2ccccc2O)n1 | u | i | 44.7µM* | 0.5%[70.6 µM] | 31.6µM* | -9.0%[87.6 µM]
Cc1noc(C)c1-c1cc2c(cc(C)n2CCN(C)C)c(Nc2ccn(C)n2)n1 | -26.6%[87.6 µM] | i | 89.1µM* | -2.0%[70.6 µM] | u | 25.5%[87.6 µM]
Cc1ccc(C(=O)N2CCC3(CC2)SCC(=O)N3c2ccc(Cl)cc2)cc1[N+](=O)[O-] | 4.8% | i | -21.8% | -1.1% | u | -13.9%
Cc1ccc(-c2nc(C(=O)N3CCN(c4cccc(C)c4)CC3)no2)cc1 | -7.2% | 17.8µM* | u | 4.4% | u | 5.8%
N#Cc1cccc(CN2C[C@@H](CO)[C@H](NC(=O)c3ccccc3)C2)c1 | -20.8% | i | u | -1.8% | 5.01µM* | -23.5%
Cc1cccc2c1nc1n2[C@@H](CNC(=O)c2ccc(C#N)cc2)COC1 | -21.3%[87.6 µM] | i | -23.1%[172 µM] | -1.8%[70.6 µM] | u | 1.9%[87.6 µM]
Cc1ccsc1C(=O)N1CCC2(CC1)CC(N(Cc1ccccc1)C1CC1)CCO2 (stereo not given) | 13.6% | i | 39.8µM* | -26.5% | u | 27.2%
C1=C(c2cc(-c3ccncc3)cn3cncc23)CCOC1 | 4.5%[87.6 µM] | i | 100µM* | 3.5%[70.6 µM] | 25.1µM* | -22.2%[87.6 µM]
COc1ncc(-c2nccc3c(=O)cc(N4CCN(C)CC4)oc23)cn1 | 3.8%[87.6 µM] | i | -12.5%[172 µM] | 1.3%[70.6 µM] | 89.1µM* | -0.8%[87.6 µM]
CC(=O)c1ccc(NC(=O)Cn2c(N3CCc4ccccc4C3)nc(C)cc2=O)cc1 | u | i | 35.5µM* | -26.9% | 28.2µM* | -19.5%
COc1ccc(-c2cc(N3CCN(C(=O)c4c[nH]c5ccccc45)CC3)n[nH]2)cc1 | -9.3% | i | u | 0.0% | 25.1µM* | u
Cn1nccc1-c1ncc2c(n1)OCCN(c1cccc(C(F)(F)F)c1)C2=O | -6.5%[87.6 µM] | i | -27.3%[172 µM] | -15.2%[70.6 µM] | u | -4.3%[87.6 µM]
CN(C)c1ccc(-c2ccnc(N[C@H]3CO[C@H]4[C@@H]3OC[C@H]4OC(=O)NCc3ccccc3)n2)cc1 | -6.4% | i | u | -4.3% | -20.4% | -22.0%
COc1ccc(C2Cn3cnc(C(=O)N4CCC(C(=O)Nc5ccc(F)c(C)c5)CC4)c3CO2)cc1 (stereo not given) | 6.5% | i | 3.9% | -8.9% | i | -12.9%
C=C(C)[C@@H]1CC[C@]2(C(=O)O)CC[C@]3(C(=O)O)[C@H](CCC4[C@@]5(C)CCC(=O)C(C)(C)C5CC[C@]43C)C12 (stereo not given in full) | -0.1%[23.9 µM] | x | x | x | x | x
O=C(O)C1=NOC2CN([S+](=O)([O-])CCC(F)(F)F)CC12 (stereo not given) | -8.0% | x | i | x | i | -3.6%
CCCn1cc2c3c(cccc31)CN(C(=O)c1ccccc1OC)CC2 | 8.2% | i | u | -12.5% | u | -5.2%
CC1(C(=O)NCc2cccnc2)CCc2cnc(NCc3ccccc3)nc21 (stereo not given) | -7.5%[87.6 µM] | i | -25.9%[172 µM] | -2.5%[70.6 µM] | 35.5µM* | u
CCCCCC(=O)Nc1nc2c(s1)C[C@@H]1[C@](C)(CO)[C@H](O)CC[C@@]1(C)[C@@H]2CC(=O)N[C@@H](CO)CC(C)C | -9.5% | i | u | 3.1% | 79.4µM* | -21.6%
